Results as given in PubChem BioAssay (NCATS).
Records with an inconclusive call do not appear. A call without a number means that no potency is given here. Calls of active or inactive are those of the source. Calls come from the whole dose curve; as a rule, active = well fitted curve in the direction sought with a large enough effect; inconclusive = small, poorly fitted or top-dose-only effect, or another doubt; inactive = no such curve, though single readings can be large; an effect the other way counts as inactive or inconclusive.

Assays:
[1] = qHTS for inhibitors of adenylyl cyclases using a fission yeast platform: a pilot screen against the NCATS LOPAC library (AID 1347410); details: S. pombe CHP2027, fbp1-GFP fluorescence, 18 h, yeast expressing mammalian AC9 and human GNAS; series mostly up to 57.5 µM
Procedure, shortened: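 S. pombe CHP2027 (AC9-GNAS-PDE4D2) carrying PKA-repressed fbp1-GFP, incubated 18 h at 30C in EMM with LOPAC compounds at up to 57 uM. GFP gain-of-signal read by laser scanning cytometry; DMSO negative control.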

[2] = Validation qHTS assay for inhibitors of Activation Induced Cytidine Deaminase (AID): UDG Counterscreen signal (AID 1347427); details: biochemical UDG counterscreen, fluorescence signal; series mostly up to 115 µM
Procedure, shortened: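 Counterscreen read of UDG activity (2 U/mL, 4/3x) in the FRET deamination format with AID (1 uM, 4/3x), DJC20/DJC23 substrates (250 nM, 4x), 4 h at room temperature. NaOH stop, fluorescence at 560 ex/665 em.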

[3] = molecular target: Single-stranded DNA cytosine deaminase (Homo sapiens) (UniProt Q9GZX7); experiment: Validation qHTS assay for inhibitors of Activation Induced Cytidine Deaminase (AID): AID signal (AID 1347429); details: Recombinant AID, FRET ssDNA deamination with UDG, fluorescence; series mostly up to 115 µM
Procedure, shortened: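 FRET deamination assay: 1 uM AID (4/3x stock) with UDG, compound up to 114 uM, then 250 nM DJC20/DJC23 substrate (4x stock) for 4 hr at room temperature. NaOH added, 30 min; fluorescence read 540/590 nm.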

[4] = Primary qHTS for inhibitors of La Crosse Virus (LACV) - induced cell death in SH-SY5Y cells (AID 1508616); details: SH-SY5Y LACV cytopathicity rescue, ATP luminescence, 6 d; series mostly up to 9.63 µM; note: potency is the fitted concentration of half-maximal effect
Procedure, shortened: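 SH-SY5Y cells (6000/well) plated 24 h, then given compounds by pin transfer and LACV at 0.01 MOI for 6 days at 37C. Viability measured by ATPLite luminescence, normalized to infected DMSO and uninfected DMSO.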

[5] = qHTS to identify inhibitors of the type 1 interferon - major histocompatibility complex class I in skeletal muscle: primary screen against the NCATS Mechanism Interrogation Plate v5.0 (MIPE) Libary (AID 1347411); details: iHSKM cells + IFN-b, HiBiT-tagged MHC-I luminescence, 24 h; series mostly up to 45.8 µM; note: nearly all actives have a fitted effect of over 65% in size
Procedure, shortened: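 Immortalized human myoblasts (C25cl48) with HiBit knocked into endogenous HLA-B*08:01 were stimulated with 4 ng/ml IFN-beta and given compounds in 11-point 1:3 titration from 46 uM. After 24 h at 37 C, lytic HiBiT luminescence was read.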

Sequence of Single-stranded DNA cytosine deaminase (Homo sapiens) (Q9GZX7 whole entry, looked up): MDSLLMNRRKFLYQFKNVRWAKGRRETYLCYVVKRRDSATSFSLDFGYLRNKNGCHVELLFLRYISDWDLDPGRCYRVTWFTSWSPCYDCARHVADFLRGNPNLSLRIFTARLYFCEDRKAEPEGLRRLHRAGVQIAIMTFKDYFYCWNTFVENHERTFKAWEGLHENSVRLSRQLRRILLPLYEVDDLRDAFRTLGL

SMILES	outcome [1]	Potency [2]	Potency [3]	Potency [4]	outcome [5]
CC(=O)NNC(=O)N1Cc2ccccc2Oc2ccc(Cl)cc21	inactive	inactive	inactive	inactive	–
CC(/C=C/c1cccc(Oc2ccc(F)cc2)c1)N(O)C(N)=O (stereo not drawn)	inactive	inactive	inactive	inactive	–
NCCCCN	inactive	inactive	inactive	inactive	–
C[C@H](NC(=O)/C(C#N)=C/c1ccc(O)c(O)c1)c1ccccc1	inactive	inactive	inactive	inactive	–
O=C(O)CCC/C=C\C[C@@H]1[C@@H](/C=C/[C@H](O)C2Cc3ccccc3C2)[C@@H](F)C[C@@H]1O	inactive	inactive	inactive	inactive	–
Cc1ccccc1/C=C/C1=NCCN1	inactive	inactive	inactive	inactive	–
CCCC[C@@]1(C2CCCC2)Cc2cc(OCC(=O)O)c(Cl)c(Cl)c2C1=O	inactive	inactive	inactive	inactive	–
CN[C@H](CC(=O)O)C(=O)O	inactive	inactive	inactive	inactive	–
Oc1cc2c(cc1O)C(c1ccccc1)CNCC2 (stereo not drawn)	inactive	inactive	inactive	inactive	–
CC[C@@H]1Cc2cc(O)ccc2C2=C1c1ccc(O)cc1C[C@H]2CC	inactive	inactive	inactive	inactive	–
COc1cc2c(CCNC(C)=O)c[nH]c2cc1O	inactive	inactive	inactive	inactive	–
CCCCCCCC/C=C\CCCCCCCC(=O)NCCc1ccc(O)c(O)c1	inactive	inactive	inactive	2820 nM (active)	–
O=C(N[C@@H](Cc1ccccc1)C(=O)CCl)OCc1ccccc1	inactive	inactive	inactive	1000 nM (active)	–
COc1cc(/C=C(\C#N)C(=O)Nc2nnc(C(F)(F)F)s2)ccc1OCc1ccc(C(F)(F)F)cc1C(F)(F)F	–	–	–	–	inactive
